# Laboratory results reported in ChEMBL document CHEMBL4513216, “Probing the Open Global Health Chemical Diversity Library for Multistage-Active Starting Points for Next-Generation Antimalarials” (ACS Infect Dis, 2020).
# Among all 69,000 compounds or so, about 8,600 (12%) showed an effect of 50% or more. The entries come from a sample that favours strong results as a whole.
# Test system: Plasmodium berghei
# Assay: Screen against P. berghei liver stage (PbLuc), transformed with Luciferase, at 10uM
# Format: functional, HepG2
# Settings: tested at 10 uM
row,Structure (SMILES),INHIBITION
1,CC(C)N(C)Cc1n[nH]c2c1CCN(C(=O)c1ccc[nH]1)C2,2.79%
2,CCOCCOC(C)C(=O)Nc1nccn1Cc1ccccc1 (centres undefined),89.6%
3,Cc1ncc(C(=O)N2CCC(C(=O)NC3CCCC3)C2)c(C)n1 (centres undefined),19.3%
4,Cc1ccc2c(c1)c(CNC(C)Cn1nc(C)cc1C)nn2C (centres undefined),10.9%
5,NCC1CCCCN1Cc1cc(O)c2cccc(F)c2n1 (centres undefined),44.7%
6,O=C(c1cnccn1)N1CCc2ncc(CN3CCOCC3)n2CC1,48.6%
7,N#CCCN(C(=O)CN1CCCC1c1ccsc1)c1ccccc1 (centres undefined),-2.95%
8,CC(C)NC(=O)N1CCc2onc(C(=O)Nc3cccnc3)c2C1,-11%
9,CN1CC(c2ccccc2)CC12CCN(C(=O)c1ccncc1)CC2 (centres undefined),7.6%
10,CC(=O)NCCC(=O)NCc1cccnc1-n1cnc2ccccc21,60.1%
11,CC(C)(C)c1cc(CN2C[C@H]3CC[C@@H](C2)N(Cc2ccccn2)C3)n[nH]1,33.3%
12,Cc1c(NC(=O)c2cccc(Br)c2)c(C(=O)N(C)C)nn1C,45.8%
13,CN1CCN(Cc2cnc3n2CCN(Cc2cccs2)C3)CC1,30.7%
14,CC(=O)NCCc1cc(N2CCN(C(C)=O)CC2)nc(C2CC2)n1,43.8%
15,CNC(=O)[C@@H](c1ccccc1F)N1CCC[C@H]1C(=O)NC1CCCC1,-49.3%
16,Cc1nn(C)c(C)c1CCn1cncc1-c1ccc2c(c1)CC(C)N2C (centres undefined),22.8%
17,O=C(CC1CCCC1)N1C[C@@H]2CN(Cc3ccoc3)CCO[C@@H]2C1,34.6%
18,COc1cc(NC(=O)NCc2nccn2C)ccc1Br,50.8%
19,CC(C)NC(=O)CN(C)C(=O)c1c(Cl)c2ccccc2n1C,15.8%
20,O=C(Cn1ccnc1)N1C[C@@H]2CC[C@H](Oc3ccccc3F)[C@@H]2C1,-6.92%
21,N[C@H]1CN(C(=O)CCC(F)(F)F)C[C@@H]1c1ccccc1,36.5%
22,CN(CC1Cc2ccccc2CN1C)c1nc(N)nc2c1CCNCC2 (centres undefined),30.8%
23,Cc1nc(C(C)C)sc1C(=O)NS(=O)(=O)c1ccc(C#N)cc1,39.5%

row,Structure (SMILES),INHIBITION
1,CCOC(=O)CCN(Cc1cccnc1)C(=O)c1cc(Cl)c[nH]1,57.5%
2,Cc1nncn1CCNC(=O)C(C)(C)c1cccc(Cl)c1,24.3%
3,CS(=O)(=O)N1CCCC12CCN(Cc1nccs1)C2 (centres undefined),-0.804%
4,CSCCC(NC(=O)c1ccc2ccccc2n1)C(=O)N(C)C (centres undefined),60.8%
5,Cc1ccc2oc(SCC(N)=O)nc2n1,18.4%
6,Cc1cc(CN(C)c2nc(-c3ccco3)nc3c2CCN(C)CC3)on1,30%
7,CN1C(=O)[C@@H]2CC[C@H]1CN(C(=O)Nc1ccccc1C(F)(F)F)C2,-53.7%
8,CNC(=O)c1cc2c(nc1N(C)C)CCN(S(=O)(=O)C1CC1)CC2,9.3%
9,Cc1nc(C)c(C(=O)NCCNc2ncccc2C#N)s1,13.3%
10,c1ccc2c(NCC3(N4CCOCC4)CCSC3)ncnc2c1 (centres undefined),94.5%
11,Cc1nc(CN2CCc3ccc(S(N)(=O)=O)cc32)oc1C,-24%
12,CCC[C@H]1CN(Cc2ccc(N(C)C)nc2)C[C@@H]1NC(=O)CO,42.1%
13,Cn1nnc2c(N3CC(C(=O)NCc4cccs4)C3)ncnc21,-37.2%
14,CCNC(=O)C1(Cc2cc(-c3ccccc3)no2)CCCN(C(C)=O)C1 (centres undefined),42.5%
15,CCn1c(C2CCN(C(=O)c3cc(Cl)no3)CC2)nn(C)c1=O,-34.7%
16,CCn1nc(CNC(=O)C2CCCN(CC(N)=O)C2)c2ccccc21 (centres undefined),67.2%
17,N#Cc1cccnc1NCc1cccnc1N1CCC(C(N)=O)CC1,-0.182%
18,c1cnc(NCc2nnn3c2CN(Cc2cccs2)CCC3)nc1,24.9%
19,CC(C)c1noc(C(C)N2CCN(Cc3cccs3)CC2)n1 (centres undefined),15.5%
20,COCCN1C[C@@H]2CN(Cc3ccsc3)CCC[C@]2(C(=O)O)C1,3.47%
21,Cc1cc2n(n1)CCN(c1nc(N(C)C)nc3c1CCNC3)C2,57.6%
22,COc1ccc(-n2ccc(C(=O)N3CCN(C)CC3C)n2)cc1 (centres undefined),20.9%
23,CN1CCC(c2nnc3n2CCN(S(=O)(=O)c2ccccc2Cl)C3)CC1,10.75%

row,Structure (SMILES),INHIBITION
1,CCOc1ccc2ccccc2c1CNCC1CCS(=O)(=O)C1 (centres undefined),57.3%
2,Cc1cccn2c(=O)cc(OC(=O)c3ccc(OC(C)C)cc3)nc12,-5.59%
3,Cc1ccc(-c2nc(CN3CCCC(C(=O)N(C)C)C3)cs2)o1 (centres undefined),35.9%
4,O=C(C1CC1)N1CCC2(CC1)CNCc1ccccc12,74.8%
5,COc1cc(C(C)=O)ccc1OCCNCc1ccco1,5.67%
6,CN(C)CCOCc1cncc2c1CCN(C(=O)C1CCOCC1)C2,55.4%
7,Cc1ccc(C(C)NC(=O)N2CCCN(CC(F)F)CC2)s1 (centres undefined),60.9%
8,Cc1cc(CN2CCC3(CC2)C(=O)NCCN3CC2CC2)oc1C,42.7%
9,CC(=O)N1N=C(c2ccccc2)OC1C(=O)NCCc1ccc(Cl)cc1 (centres undefined),-53.7%
10,CC1CCCCN1S(=O)(=O)NCCNC(=O)c1ncccc1O (centres undefined),-27.3%
11,Cc1cc(NC(=O)CC2(Cn3cnnn3)CCCCC2)nn1C,39.1%
12,Cc1nc(CN2C(=O)C[C@@H]3[C@@H]2CCN3CC2CCOCC2)cs1,-5.08%
13,CCc1n[nH]c(C(=O)N2CCCC3(CN(C)C(=O)O3)C2)c1C (centres undefined),45.2%
14,Cc1cc(C(=O)N2CCCC2c2nc(C)cc(O)n2)on1 (centres undefined),44.8%
15,CCCC(C)CN1CCC(n2cc(C3CCCC3)nn2)CC1 (centres undefined),61.1%
16,CCc1c(C)nc2ccccc2c1N1CCC(C(=O)NC)CC1,52.2%
17,CCOC1CC2(CCN(C(C)=O)CC2)c2cc(F)ccc21 (centres undefined),-33.9%
18,Cc1noc(C2CCCN(Cn3cc(Cl)cn3)C2)n1 (centres undefined),-9.39%
19,CCNc1ccnc(NC2CCN(CC(N)=O)CC2)n1,-9.92%
20,COc1cccc(F)c1C(C)NC(=O)NCc1cnc(C)s1 (centres undefined),-8.66%
21,CC1CN(C(=O)NCc2cnn(-c3ccc(F)cc3F)c2)CCO1 (centres undefined),-2.55%
22,CNc1cc(N2CCC(O)(CNC(=O)c3ccc(C)nc3)C2)ncn1 (centres undefined),12.3%
23,CC(=O)N1CCCN(CC(C)(O)c2cccc(C(F)(F)F)c2)CC1 (centres undefined),64.5%

row,Structure (SMILES),INHIBITION
1,CCCc1ccc(OCCNCc2ccco2)c(OC)c1,1.71%
2,c1ccc2c(N3CCCCC3Cn3cncn3)ncnc2c1 (centres undefined),-11.1%
3,CC(C)CN1CCC2(CC(C(=O)NCc3cccnc3)=NO2)C1 (centres undefined),-11.6%
4,CC(=O)N1CCN(C(=O)CN(C)c2ccc(Cl)cn2)CC1,25%
5,Nc1nc(CCC(=O)N2C[C@H](c3ccccc3)[C@@H](N)C2)cs1,51%
6,Cc1nnc(NC(=O)C(C)n2ncc(Br)c2C)s1 (centres undefined),50.2%
7,c1cc(CN2C[C@@H]3OCCN(CC4CCCO4)[C@@H]3C2)ccn1 (some centres undefined),-1.55%
8,Cc1nn(C)c(C)c1C1CCCN1C(=O)CCc1ccco1 (centres undefined),-37.7%
9,Cc1cnc(-c2nc(NC3CC3)ncc2-c2onc(C)c2C)cn1,0.301%
10,COc1ccc(C(=O)NCc2ccon2)cc1F,11.6%
11,Cc1ccc(CN2C[C@@H](N(C)C)[C@H]3OCCC[C@H]32)o1,-37.9%
12,CC(C(=O)NCc1ccc(N2CCCC2)nc1)n1cncn1 (centres undefined),21.6%
13,COCCN(Cc1ccncc1)C(=O)C1COc2ccccc2C1 (centres undefined),45.8%
14,COc1cc(CN(C)Cc2ccncc2)c(SC)cc1OC,39.3%
15,O=C(CCc1ccc(F)c(F)c1)N1CCCCC1Cn1cccn1 (centres undefined),21.5%
16,CC(=O)NCC(=O)Nc1cc(C)n(-c2ccc(Cl)cc2Cl)n1,50%
17,Cn1cc(C2CC(=O)NC23CCN(C(=O)Cc2ccccn2)CC3)cn1 (centres undefined),-7.29%
18,O=C(c1cnccn1)N1CCc2c(COCC3CC3)cncc2C1,39.2%
19,CCCN1CCCn2c(nc(CNC(=O)c3nccn3C)cc2=O)C1,66.8%
20,Cc1nc2c(c(N3CCN(c4ncccc4C(N)=O)CC3)n1)CCNC2,32.5%
21,CCn1cc(-c2nn3c(C(F)(F)F)nnc3s2)cn1,-11.4%
22,N#CC1(NC(=O)c2cc(Cl)c3c(c2)OCCCO3)CCC1,-14.2%
23,Cc1nc(NCCN2CCCC2=O)cc(C2CN(C(C)C)CCO2)n1 (centres undefined),25%

row,Structure (SMILES),INHIBITION
1,c1cc(CN2CCCn3cnc(COCC4CC4)c3C2)co1,35.7%
2,Cn1ccnc1CN1CCCC1CCc1ccccc1 (centres undefined),-67.9%
3,Cc1nonc1CN(C)c1nc(-c2ccco2)nc2c1CCN(C)CC2,75.4%
4,CS(=O)(=O)N1CCC(n2nnn(-c3ccccc3)c2=O)CC1,2.7%
5,O=C(NCc1cccnc1)N1CCn2c(Cn3cccn3)cnc2C1,57.9%
6,O=C(NCC1CCOCC1)c1cc(-c2ccncc2)c2cnccc2n1,17.4%
7,Cc1nnc(C[C@@H]2COC[C@H]3CN(C(=O)C4=CCCC4)C[C@@H]23)o1,36.4%
8,O=C1CN(C(=O)C2CN(c3cccc(Cl)c3)CCO2)CCN1 (centres undefined),3.46%
9,Cc1ccc(-c2cn[nH]c2C2CCCN(c3ccnc(C)n3)C2)cc1 (centres undefined),65.3%
10,O=C(NCCN1CCOCC1)c1cnc(-c2ccccc2F)s1,41.6%
11,CN1CC2(CCN(C(=O)CCc3nc4cccnc4n3C)C2)OC1=O (centres undefined),-19.1%
12,CCc1ccc(S(=O)(=O)NCCC(O)c2ccoc2)s1 (centres undefined),15.4%
13,CC(C)NC(=O)[C@H]1C[C@@H]2[C@@H](C1)OCCN2Cc1cnn(C)c1,-4.56%
14,CC(C)c1nccn1-c1cncc(C2CCCN(C3CCCC3)C2)n1 (centres undefined),41.2%
15,CNC(=O)C1(CCCc2ccccn2)CN(Cc2nccn2C)C1,-40.1%
16,CS(=O)(=O)N1CCC(O)(Cn2c(C3CC3)nc3ccccc3c2=O)CC1,38.1%
17,Cc1noc(C)c1CN(C)c1nccc(C(F)(F)F)n1,-25.7%
18,Cc1nn(C)c(C)c1NC(=O)c1cccc(CN2CCS(=O)(=O)CC2)c1,44.4%
19,COC(=O)CC1CCN(C(=O)c2ccccc2-n2nnnc2C)CC1,9.57%
20,Cc1noc(-c2ccc(Oc3cccc(CN4CCCC4)c3F)nc2)n1,35%
21,Cc1nccn1CCC1CCCCN1C(=O)c1ccc2[nH]nnc2c1 (centres undefined),-5.29%
22,COc1ccc(OC)c(C2CCN(C(=O)C3CCS(=O)(=O)CC3)C2)c1 (centres undefined),40.5%
